Assay results reported in the supplement of paper PMC11628255, “Interference of metal ions on the bioluminescent signal of firefly, Renilla, and NanoLuc luciferases in high-throughput screening assays” (Frontiers in Chemistry, 2024).
± gives the standard deviation of the averaged measurements.

Tested on: NanoLuc luciferase (NLuc)
Test: residual bioluminescent signal relative to negative control without GSH; higher = less interference (more residual luciferase signal)
Details: screening conditions buffer
Method: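 Selected metal salts at 3-4 concentrations tested on purified FLuc, NLuc or RLuc in screening buffer with 0, 0.2 or 2 mM glutathione added; 10 min enzyme pre-incubation at RT, luminescence 10 min after substrate. Signal normalised to negative control without GSH (% N_VALUE); triplicate wells.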

[1] = metal salt concentration 1 mM, glutathione 0 mM
[2] = metal salt concentration 1 mM, glutathione 0.2 mM
[3] = metal salt concentration 1 mM, glutathione 2 mM

| Compound | residual bioluminescent signal (metal salt concentration 0.01 mM, glutathione 0 mM) | residual bioluminescent signal (metal salt concentration 0.01 mM, glutathione 0.2 mM) | residual bioluminescent signal (metal salt concentration 0.01 mM, glutathione 2 mM) | residual bioluminescent signal (metal salt concentration 0.816 mM, glutathione 0 mM) | residual bioluminescent signal (metal salt concentration 0.816 mM, glutathione 0.2 mM) | residual bioluminescent signal (metal salt concentration 0.816 mM, glutathione 2 mM) | residual bioluminescent signal [1] | residual bioluminescent signal [2] | residual bioluminescent signal [3] | residual bioluminescent signal (metal salt concentration 2.5 mM, glutathione 0 mM) | residual bioluminescent signal (metal salt concentration 2.5 mM, glutathione 0.2 mM) | residual bioluminescent signal (metal salt concentration 2.5 mM, glutathione 2 mM) | residual bioluminescent signal (metal salt concentration 0.05 mM, glutathione 0 mM) | residual bioluminescent signal (metal salt concentration 0.05 mM, glutathione 0.2 mM) | residual bioluminescent signal (metal salt concentration 0.05 mM, glutathione 2 mM) | residual bioluminescent signal (metal salt concentration 0.88 mM, glutathione 0 mM) | residual bioluminescent signal (metal salt concentration 0.88 mM, glutathione 0.2 mM) | residual bioluminescent signal (metal salt concentration 0.88 mM, glutathione 2 mM) | residual bioluminescent signal (metal salt concentration 5 mM, glutathione 0 mM) | residual bioluminescent signal (metal salt concentration 5 mM, glutathione 0.2 mM) | residual bioluminescent signal (metal salt concentration 5 mM, glutathione 2 mM) |
| --- | --- | --- | --- | --- | --- | --- | --- | --- | --- | --- | --- | --- | --- | --- | --- | --- | --- | --- | --- | --- | --- |
| [Cl][Fe]([Cl])[Cl] [iron(III) chloride] | 95.59 ± 0.8% | 101 ± 6.7% | 82.7 ± 2.5% | 60.2 ± 3.4% | 69.1 ± 0.65% | 28.9 ± 1.5% | 54.3 ± 4.4% | 55.5 ± 7.2% | 44.4 ± 35% | 4.41 ± 1.8% | 7.61 ± 0.73% | 1.69 ± 0.99% | – | – | – | – | – | – | – | – | – |
| [Cl][Fe][Cl] [iron(II) chloride] | – | – | – | – | – | – | 38.2 ± 3.3% | 47.6 ± 1.5% | 30.5 ± 2.4% | – | – | – | 94.3 ± 1.3% | 100 ± 3.5% | 82.2 ± 1.7% | 47.8 ± 5.5% | 49.4 ± 1.8% | 34.8 ± 2.7% | 1.69 ± 0.79% | 2.48 ± 0.68% | 7.22 ± 0.76% |
